One may read the inhibition as the change of the read-out against control, counted positive when it falls.

A number with no mark means an inactive call. No rule for the calls is given here.

L-lactate dehydrogenase (Plasmodium falciparum (isolate CDC / Honduras)), sequence (Q27743 whole entry, looked up): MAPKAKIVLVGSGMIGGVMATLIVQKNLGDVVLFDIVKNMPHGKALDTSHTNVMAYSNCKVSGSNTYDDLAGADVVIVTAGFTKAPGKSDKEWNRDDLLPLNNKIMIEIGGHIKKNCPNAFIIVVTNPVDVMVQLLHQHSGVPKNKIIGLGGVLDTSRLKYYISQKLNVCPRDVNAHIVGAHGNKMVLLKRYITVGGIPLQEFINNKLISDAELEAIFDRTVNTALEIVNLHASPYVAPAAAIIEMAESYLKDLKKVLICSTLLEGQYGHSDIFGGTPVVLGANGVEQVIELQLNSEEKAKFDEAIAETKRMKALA

This assay has as its target L-lactate dehydrogenase (Plasmodium falciparum (isolate CDC / Honduras)) (UniProt Q27743). In words: PfLDH activity inhibition – cell lysate, 3D7 strain, counter-screen for P. falciparum growth inhibition project (AID 2304).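 Also: 0% = vehicle and 100% = reference inhibitor.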 The following applies: P. falciparum 3D7 crude extract, LDH APAD/NBT absorbance; at 2 µM; stronger effect = higher value.
For `Nc1nc(N)c2c(Oc3ccc(Cl)c(Cl)c3)cccc2n1`, the inhibition was -5%.

Regarding `COc1ccc(OC)c(Cc2c(C)nc3nc(N)nc(N)c3c2C)c1`, the inhibition is -2%.

Turning to `CC(C)(C)c1ccc(-c2nc3c(ccc4nc(N)nc(N)c43)[nH]2)cc1`, the inhibition is 1%.

Take `CC(=O)Nc1ccc(OCCCCCOc2ccc(NC(C)=O)cc2Cl)c(Cl)c1`: the inhibition is -7%.

For the compound `CCOc1cc(Cc2cnc(N)nc2N)ccc1OC`, the inhibition is -1%.

Consider `CCCCNCc1ccc(OCc2cccc(COc3ccc(CNCCCC)cc3I)c2)c(I)c1`, for which the inhibition was 6%.

Consider `COc1cc(Cc2cnc(N)nc2N)cc(OCCCCc2ccc([N+](=O)[O-])cc2)c1OC`, for which the inhibition was -10%.

Turning to `CC(C)c1ccc2c(c1)C(=O)c1ccc(C(=O)O)cc1S2(=O)=O`, the inhibition is -4%.

Consider `Nc1ncc(-c2ccc(S(=O)(=O)Nc3ccc(C(=O)N[C@@H](CCC(=O)O)C(=O)O)cc3)cc2)c(=O)[nH]1`, for which the inhibition was -3%.

Turning to `Cn1c(=N)cc(-c2cccc(I)c2)c2c(=O)[nH]c(N)nc21`, the inhibition is 6%.

With `Nc1nc(N)c2c(ccc3c2ccn3Cc2ccc(Br)cc2)n1`, the inhibition was -13%.

For the compound `COc1ccc(OC)c(CC2c3ccc(Br)c(O)c3CCN2C)c1` (stereo unspecified), the inhibition is -7%.

As to `Oc1cc2ccccc2cc1CNC1CCCCC1`, the inhibition is -9%.

Regarding `COc1ccccc1-c1nc2c(ccc3nc(N)nc(N)c32)[nH]1`, the inhibition is 2%.

Turning to `Nc1nc(N)c2c(Oc3cc(Cl)c(Cl)c(Cl)c3)cccc2n1`, the inhibition was 4%.

Regarding `Cc1nc(C)c(-c2ccc(Oc3ccc(OC(F)(F)F)cc3)cc2)c(OC(=O)c2ccc(CN(C)C)cc2)c1Cl`, the inhibition was 6%.

The values are drawn from PubChem BioAssay.
